The text below walks through data of PubChem BioAssay (Tox21).

Unmarked numbers belong to inactive results. Inconclusive results are not listed. The source made the active and inactive calls. Unless noted, calls come from the whole dose curve; as a rule, active = well fitted curve in the direction sought with a large enough effect in the repeat runs; inconclusive = weak or mixed curves; inactive = no such curve, though single readings can be large; an effect the other way counts as inactive or inconclusive.

A short description of experiment [1]: qHTS assay for small molecules that induce genotoxicity in human embryonic kidney cells expressing luciferase-tagged ATAD5 (AID 651632). Note: nearly all actives have a fitted effect of over 15% in size. Put shortly:
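HEK293T cells carrying luciferase-tagged ATAD5 were given compound or DMSO vehicle and incubated 16 hr at 37C, 5% CO2. Luciferase activity was read after 30 min at room temperature with Amplite; a rise signals genotoxic stress.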
(In general: In qHTS, concentration-response curves come from the screen itself.)

A short description of experiment [2]: qHTS assay for small molecule agonists of the p53 signaling pathway - cell viability (AID 651633; calls by dose curve; note: nearly all actives have a fitted effect of over 30% in size; note: potency is the fitted concentration of half-maximal effect). Put shortly: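 Viability counter-read: CellTiter-Glo luminescence (30 min, room temperature) in the same p53RE-bla plates. These plates had been exposed to compounds for 16 h at 37 C.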
Experiment [3] is described as follows: qHTS assay for small molecules that induce genotoxicity in human embryonic kidney cells expressing luciferase-tagged ATAD5 - cell viability (AID 651634; calls by dose curve; note: nearly all actives have a fitted effect of over 25% in size; note: potency is the fitted concentration of half-maximal effect). Put shortly:
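HEK293T cells carrying luciferase-tagged ATAD5, 2,000 cells/well, exposed to compound for 15.5 hr at 37C. Viability read as live-cell protease activity by CellTiter-Fluor fluorescence after 30 min at 37C.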

Experiment [4] in a line: qHTS assay for small molecule disruptors of the mitochondrial membrane potential - cell viability (AID 720634; calls by dose curve; note: nearly all actives have a fitted effect of over 20% in size; note: potency is the fitted concentration of half-maximal effect). The method, boiled down:
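HepG2 cells, 2,000 per well, attached overnight, then treated 1 hr at 37 C, 5% CO2. Viability read as ATP by CellTiter-Glo luminescence after 30 min at room temperature. Read in the same wells as the m-MPI membrane-potential dye assay.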

Experiment [5] is described as follows: qHTS assay for small molecule disruptors of the mitochondrial membrane potential (AID 720635). Note: potency is the fitted concentration of half-maximal effect. Put shortly: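 Mitochondrial membrane potential tracked with Mito-MPS dye, red aggregates (ex 540/em 590 nm) against green monomers (ex 490/em 535 nm). Compound treatment 1 hr at 37C, dye 30 min in HepG2.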
The nature of experiment [6]: qHTS assay to test for compound auto fluorescence at 590 nm (red) in HepG2 cells (AID 720674). The method, boiled down:
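1 hr compound incubation on HepG2 cells, 37 C, 5% CO2; plate read ex 540 nm / em 590 nm; intensities reported as Rose Bengal sodium equivalents.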

A short description of experiment [7]: qHTS assay to test for compound auto fluorescence at 535 nm (green) in HepG2 cells (AID 720675).
Experiment [8] can be described thus: qHTS assay to test for compound auto fluorescence at 460 nm (blue) in HEK293 cells (AID 720678). Note: potency is the fitted concentration of half-maximal effect. The method, boiled down: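 After cell attachment (4-5 hr, 37C), compounds were pinned onto HEK293 monolayers in 10% dialyzed FBS medium. The blue channel (405/460 nm) was read following overnight culture. Equivalency was calculated against triamterene.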
Experiment [9] in a line: qHTS assay to test for compound auto fluorescence at 535 nm (green) in HEK293 cells (AID 720680).
A short description of experiment [10]: qHTS assay to test for compound auto fluorescence at 460 nm (blue) in HEK293 cell free culture (AID 720681). Note: potency is the fitted concentration of half-maximal effect. The method, boiled down: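 Blue fluorescence (Ex 405/Em 460 nm, triamterene-equivalent) was read immediately after pin transfer of compound or DMSO into medium (DMEM, 10% FBS) without cells.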
Experiment [11] can be described thus: qHTS assay to test for compound auto fluorescence at 535 nm (green) in HEK293 cell free culture (AID 720682). Put shortly: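 Fluorescein serves as the green reference fluorophore; each compound's intrinsic emission at 535 nm (excitation 485 nm) is reported as an equivalent amount of that dye, measured in serum-containing DMEM without cells.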
Experiment [12] in a line: qHTS assay to test for compound auto fluorescence at 590 nm (red) in HEK293 cell free culture (AID 720683). Put shortly:
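Red-channel autofluorescence of compounds in culture medium (DMEM, 10% FBS), no cells, measured at 540/590 nm. Rose Bengal sodium is the reference fluorophore for equivalence.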

The nature of experiment [13]: qHTS assay to test for compound auto fluorescence at 590 nm (red) in HepG2 cell free culture (AID 720684). The method, boiled down:
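Steps: dispense MEM/10% FBS medium, no cells; pin compound or DMSO vehicle; read red channel, Ex/Em 540/590 nm. Output given as Rose Bengal sodium equivalents.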

A short description of experiment [14]: qHTS assay to test for compound auto fluorescence at 460 nm (blue) in HepG2 cell free culture (AID 720685). Put shortly:
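Compound (23 nL) or DMSO pinned into cell-free MEM with 10% FBS; blue fluorescence read at 405/460 nm excitation/emission, expressed as auto-fluorescence equivalency to triamterene.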

A short description of experiment [15]: qHTS assay to test for compound auto fluorescence at 535 nm (green) in HepG2 cell free culture (AID 720686).
Experiment [16] in a line: qHTS assay to test for compound auto fluorescence at 460 nm (blue) in HepG2 cells (AID 720687). The method, boiled down:
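Blue-channel autofluorescence (Ex/Em 405/460 nm, triamterene-equivalent) was measured after 1 hr compound exposure at 37 C, 5% CO2. Cells were HepG2, plated overnight at 37 C in MEM plus 10% FBS.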

The nature of experiment [17]: qHTS assay to test for compound auto fluorescence at 590 nm (red) in HEK293 cells (AID 720679). The method, boiled down: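 Plates of HEK293 cells (10% dialyzed FBS) are treated with 23 nL compound or DMSO vehicle after a 4-5 hr attachment period, incubated overnight at 37C, and read for red fluorescence at 540/590nm.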
The target of experiment [18] is Glucocorticoid receptor (Homo sapiens) (UniProt P04150). The experiment is described as follows: qHTS assay to identify small molecule agonists of the glucocorticoid receptor (GR) signaling pathway (AID 720691; active = well fitted activation curve with a large enough effect in the signal ratio in the repeat runs, not every such curve was filed as active; the % refers to the signal ratio). The method, boiled down: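 GR-bla HeLa cells carrying a GRE-driven beta-lactamase reporter, exposed to compounds for 18 h at 37 C. Reporter activation read as fluorescence after 2 h with LiveBLAzer B/G FRET substrate at room temperature.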
Chain of Glucocorticoid receptor (Homo sapiens) (P04150 whole entry, looked up): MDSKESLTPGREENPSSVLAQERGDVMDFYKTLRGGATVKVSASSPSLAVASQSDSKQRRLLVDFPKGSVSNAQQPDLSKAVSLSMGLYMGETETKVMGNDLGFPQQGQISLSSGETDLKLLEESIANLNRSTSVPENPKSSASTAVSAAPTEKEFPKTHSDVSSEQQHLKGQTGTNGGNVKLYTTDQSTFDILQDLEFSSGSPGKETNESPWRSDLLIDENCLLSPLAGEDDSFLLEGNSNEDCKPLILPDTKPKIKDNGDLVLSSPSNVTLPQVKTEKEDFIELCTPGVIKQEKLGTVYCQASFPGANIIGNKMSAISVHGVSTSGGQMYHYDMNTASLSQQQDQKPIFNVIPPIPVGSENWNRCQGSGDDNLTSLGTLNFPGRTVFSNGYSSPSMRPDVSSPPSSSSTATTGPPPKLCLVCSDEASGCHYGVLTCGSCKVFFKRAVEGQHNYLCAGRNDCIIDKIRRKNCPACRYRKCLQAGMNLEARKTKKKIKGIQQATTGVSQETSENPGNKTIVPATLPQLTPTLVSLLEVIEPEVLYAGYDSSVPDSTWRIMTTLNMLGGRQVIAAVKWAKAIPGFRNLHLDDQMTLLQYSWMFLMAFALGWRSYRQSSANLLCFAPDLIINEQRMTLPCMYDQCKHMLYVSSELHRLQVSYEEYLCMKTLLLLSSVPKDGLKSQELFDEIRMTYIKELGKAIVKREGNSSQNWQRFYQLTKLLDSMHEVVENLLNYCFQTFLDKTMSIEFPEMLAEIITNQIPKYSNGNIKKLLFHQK

Experiment [19] shares this target. Briefly: qHTS assay to identify small molecule antagonists of the glucocorticoid receptor (GR) signaling pathway (AID 720692; active = well fitted inhibition curve with a large enough effect in the signal ratio in the repeat runs, not every such curve was filed as active; the % refers to the signal ratio). The method, boiled down: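 GR-bla HeLa cells carrying a GRE-driven beta-lactamase reporter received compound after 4 h plating, then dexamethasone (5 nM final). After 18 h at 37C, the FRET substrate was loaded for 2 h at room temperature and fluorescence read.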
Tags give direction and shape of the fitted curve or compound fluorescence and quenching.

As for `COC12CC[C@@]3(C[C@@H]1C(C)(O)C(C)(C)C)[C@H]1Cc4ccc(O)c5c4[C@@]3(CCN1CC1CC1)[C@H]2O5` (some centres undefined), the Potency entry in experiment [1], in [8], in experiment [10], in experiment [14] and in experiment [16] was “inactive” in each case. Also, the Potency in experiment [2] is 54.1 µM (active); in experiment [3], 60.7 µM (active); in [4], 54.1 µM (active); in [5], 19.2 µM (active). For the same molecule, the outcome in [6], in experiment [7], in experiment [9], in experiment [11], in [12] and in experiment [13] was inactive. For the same molecule, in experiment [15], the molecule was classed as inactive.

`Cc1c(Cl)c(=O)oc2cc(OP(=O)(OCCCl)OCCCl)ccc12`: the Potency result in experiment [1], in experiment [2], in experiment [3], in [4] and in [18] was “inactive” in each case. The result in experiment [6], in experiment [7], in experiment [17], in experiment [9], in experiment [11] and in experiment [12] was inactive. Further, the call in experiment [13] and in experiment [15] was inactive. Also, the figures for the Potency in [8] and in [10] were 12.6 µM [fluorescent] (active) and 12.6 µM (active), respectively.

With `c1ccc2c(c1)OCC(C1=NCCN1)O2` (centres undefined), the Potency result in experiment [1], in [2], in experiment [3], in experiment [4], in experiment [8] and in [10] was “inactive” each time. Further, the Potency entry in experiment [14] and in experiment [16] was “inactive” each time. In [5], the Potency was 27.8 µM (active). For the same molecule, the outcome in experiment [6], in experiment [7], in [9], in experiment [11], in [12] and in experiment [13] was inactive. For the same molecule, the call in experiment [15] was inactive.

With `N#CCCSCCC#N`, the Potency result in [1], in [2], in experiment [3], in [4], in [5] and in experiment [8] was “inactive” each time. The Potency result in [10], in experiment [14], in [16], in experiment [18] and in experiment [19] was “inactive” each time. Also, the molecule was classed as inactive in [6], in experiment [7], in experiment [9], in experiment [11], in experiment [12] and in experiment [13]. In addition, the molecule was called inactive in experiment [15].

As to `O=C(NC(=O)c1c(F)cccc1F)Nc1cc(Cl)c(OC(F)(F)C(F)F)c(Cl)c1`, the Potency result in experiment [1], in [2], in experiment [3], in [4], in experiment [8] and in experiment [10] was “inactive” each time. Moreover, the Potency entry in experiment [14], in experiment [16] and in experiment [19] was “inactive” throughout. For the same molecule, the Potency in [5] was 19.3 µM (active). The molecule was called inactive in experiment [6], in experiment [7], in [17], in [9], in experiment [11] and in experiment [12]. For the same molecule, the result in experiment [13] and in experiment [15] was inactive.

For the molecule `CCCOCC(=Nc1ccc(Cl)cc1C(F)(F)F)n1ccnc1`, the Potency result in experiment [1], in experiment [8], in experiment [10], in experiment [14] and in experiment [16] was “inactive” each time. Further, the Potency was 24.3 µM (active) in [2], 61.1 µM (active) in [3], 30.6 µM (active) in [4] and 6.11 µM (active) in experiment [5]. The outcome in [6], in experiment [7], in experiment [9], in [11], in experiment [12] and in [13] was inactive. In addition, the molecule was called inactive in [15].

Consider `CC[C@H]1C[C@@H]2C[C@H]3c4[nH]c5ccc(OC)cc5c4CCN(C2)[C@@H]13`, for which the Potency result in experiment [1], in [2], in experiment [3], in experiment [4], in experiment [8] and in experiment [10] was “inactive” throughout. Moreover, the Potency entry in [14] and in experiment [16] was “inactive” throughout. For the same molecule, the molecule was classed as inactive in experiment [6], in [7], in [9], in experiment [11], in experiment [12] and in experiment [13]. In addition, the molecule was classed as inactive in [15].
